Data from PubChem BioAssay AID1508622 (National Center for Advancing Translational Sciences (NCATS), 2021).
Activity calls are given as the source filed them. Entries that show only a call come without a potency. The call rests on the fitted dose curve; in most records, active means well fitted activation curve with a large enough effect; inconclusive means small, poorly fitted or top-dose-only effect; inactive means no such curve, though single readings can be large or run the other way.
Potency means the concentration at half of the fitted maximal effect.

Experiment: Confirmatory qHTS for Identification of Small Molecule Activators of Huntingtin-Antisense Promoter Activity
Conditions: HEK293 HTT-AS promoter firefly luciferase reporter, 24 h; series mostly up to 57.5 µM
Outline: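 2,500 luciferase reporter HEK293 cells/well; 24 h culture; cpds up to 57.5 uM final, PTC124 50 uM ctrl; 24 h, 37C; Dual-Glo FLuc reagent, 10 min RT; lum. Norm.: vehicle 0%, zero RLU -100%.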
For `CCCc1ccc(C2Sc3ccccc3NC3=C2C(=O)c2ccccc23)cc1` (centres undefined), the Potency was “inactive”. In the case of `CC(C)Oc1ccc(C(=O)N(Cc2ccco2)c2ccccn2)cc1`, the Potency is reported as 2690 nM (active). With `CCOc1ccc(C(=O)N(Cc2cc(OC)c(OC)c(OC)c2)c2ccccn2)cc1` the Potency was “inactive”. In the case of `CC1Cc2cc(S(=O)(=O)NCc3ccccc3Cl)ccc2N1C(=O)C1CCC1` (centres undefined), the Potency is reported as “inactive”. With `CCc1ccc(NC(=O)c2ccc(F)c(S(=O)(=O)N(C)C3CCCCC3)c2)cc1` the Potency was “inactive”. For `COc1ccc2c(c1)CCc1c(C(=O)Nc3c(C)nn(Cc4ccccc4C)c3C)noc1-2`, the Potency was “inactive”. In the case of `COc1cccc(NC(=O)CN2CCCN(S(=O)(=O)c3ccc(Br)cc3)CC2)c1`, the Potency is reported as “inactive”. For `Cc1cccc(N2CCN(S(=O)(=O)c3cc(C(=O)Nc4ccc(Oc5ccccc5)cc4)ccc3F)CC2C)c1` (centres undefined), the Potency was “inactive”. With `CC(=O)c1cccc(NS(=O)(=O)c2cccc(S(=O)(=O)c3ccc(Br)cc3)c2)c1` the Potency was “inactive”. For `COc1ccc(NS(=O)(=O)c2ccc3c(c2)CCCN3C(=O)C2CCC2)cc1OC`, the Potency was “inactive”. With `COc1ccccc1N1CCN(C(=O)C2CCCN(S(=O)(=O)c3ccc4c(c3)oc(=O)n4C)C2)CC1` (centres undefined) the Potency was “inactive”. With `CCOC(=O)c1cc(-c2ccc(F)cc2)n(CCC(=O)NCCc2ccc(C)cc2)c1C` the Potency was “inactive”. With `COc1ccccc1C1C=C(c2ccc(F)cc2)Nc2nc(-c3ccc(Cl)cc3)nn21` (centres undefined) the Potency was “inactive”. For `O=c1cc(-c2ccccc2)oc2cc(O)cc(O)c12`, the Potency was 26900 nM (active). With `O=C(c1ccc(CS(=O)c2ccccc2Cl)o1)N1CCN(c2cccc(C(F)(F)F)c2)CC1` (centres undefined) the Potency was “inactive”. In the case of `CCOc1ccc(C(=O)Nc2ccc3c(c2)CCCN3S(=O)(=O)c2ccc(C)cc2)cc1`, the Potency is reported as “inactive”. In the case of `Cc1cccc(CNC(=O)C2CCN(S(=O)(=O)c3ccc4c(c3)CCCN4C(=O)C3CCC3)CC2)c1`, the Potency is reported as “inactive”. For `Cc1ccc(CNC(=O)c2c(Nc3ccccc3C)sc(C(=O)c3ccc(F)cc3)c2N)cc1`, the Potency was “inactive”. In the case of `Cc1ccc(NC(=O)C2CCCN2S(=O)(=O)c2ccc3c(c2)CCCC(=O)N3)cc1C` (centres undefined), the Potency is reported as “inactive”. With `CCN(CCCNC(=O)CSc1cc(=O)n(CC)c2ccccc12)c1cccc(C)c1` the Potency was “inactive”. In the case of `Cc1nc2cccnc2n1-c1cccc(C(=O)NCc2ccc(OC(C)C)cc2)c1`, the Potency is reported as “inactive”. In the case of `Cc1ccccc1OCC(=O)Nc1ccccc1C(=O)OCc1cc(=O)n2c(C)csc2n1`, the Potency is reported as “inactive”. With `CCCC(O)c1nc2ccccc2n1CCCCOc1ccc(OC)cc1` (centres undefined) the Potency was “inactive”. In the case of `O=C(c1ccc2c(c1)N(Cc1ccccc1)C(=O)c1ccccc1S2(=O)=O)N1CCCCCC1`, the Potency is reported as “inactive”. In the case of `CCN(Cc1ccccc1)S(=O)(=O)c1ccc(N2CCCCS2(=O)=O)cc1`, the Potency is reported as “inactive”. For `Cc1ccccc1-c1nc(CS(=O)CC(=O)N2CCN(c3cc(Cl)ccc3C)CC2)c(C)o1` (centres undefined), the Potency was “inactive”. In the case of `CC1=C(C(=O)Nc2ccc(Cl)cc2)C(c2ccccc2C)n2ncc(C(=O)Nc3ccc(C)cc3)c2N1` (centres undefined), the Potency is reported as “inactive”. For `CCOc1ccc(CCNC(=O)c2ccc(CS(=O)(=O)Cc3ccccc3Cl)o2)cc1OCC`, the Potency was “inactive”. With `CCOc1ccc(NC(=O)c2c(Nc3ccccc3C)sc(C(=O)c3ccccc3)c2N)cc1` the Potency was “inactive”. With `CCc1c(C)nc2nncn2c1Nc1ccc(C(C)C)cc1` the Potency was “inactive”. With `COc1cccc(C(=O)Nc2ccc(S(=O)(=O)N(Cc3ccccc3)c3ccccc3)cc2)c1` the Potency was “inactive”. In the case of `Cc1cccc(NC(c2cccc(Cl)c2)c2ccc3cccnc3c2O)n1` (centres undefined), the Potency is reported as “inactive”. With `Cc1ccc(S(=O)(=O)n2nc(-c3ccccc3)nc2NCc2ccccc2Cl)cc1` the Potency was “inactive”. For `Cc1ccc(NC(=O)c2ccc(F)c(S(=O)(=O)NCCc3ccccc3)c2)cc1F`, the Potency was “inactive”. With `CCC(=O)C1=C(c2cccc([N+](=O)[O-])c2)N(C(=O)CC)n2c(nnc2C2CCCCC2)S1` the Potency was “inactive”. For `Cc1cccc(Cn2c(SCc3ccc(C(=O)N4CCCCCC4)cc3)nc3ccncc32)c1`, the Potency was “inactive”. For `Cc1ccc(-n2ncc3c(N(CCO)Cc4ccccc4)ncnc32)cc1`, the Potency was 1070 nM (active). In the case of `O=C(Nc1ccc(F)cc1F)N1CCN(c2ccc(Cl)c(Cl)c2)CC1`, the Potency is reported as “inactive”. In the case of `CCC(C(=O)NCCc1cc(OC)ccc1OC)n1nc(C)c2c(C)n(-c3ccccc3)nc2c1=O` (centres undefined), the Potency is reported as “inactive”.
